# KB-V1 MDR tox: kills drug-selected multidrug resistant KB-V1 cells | KB-V1 MDR cells viability, CellTiter-Glo, 72 h | Potency, µM (series often up to 46.1 µM), most hits filed as cytotoxic | actives 3.4% (n = 400,000) | AID 1347076; further: nearly all actives have a fitted effect of over 60% in size
#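 Cytotoxicity via CellTiter-Glo luminescence after 72 h compound exposure at 37 degrees C. Cells: drug-selected KB-V1 line, DMEM phenol-red free plus 10% FBS. Compounds tested at multiple concentrations; normalized data fitted to concentration-effect curves.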
# HT1080 IDH1KD tx: HT-1080 IDH1 knockdown cell toxicity (counter line) | Potency, µM (titrated, usually from 46.1 µM), inactives show at the top dose activity, negative = toxicity, hits mostly cytotoxic | actives 2% (n = 360,000) | HT-1080 IDH1 knockdown viability, ATP luminescence, 48 h;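 further: 0% = DMSO wells and -100% = cell-free medium wells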
#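 Assay cells: HT-1080 with IDH1 knockdown, 750 per well, RPMI/5% FBS. Exposure: 48 h at 37 °C following 2 h pre-incubation. Read: CellTiter-Glo luminescence; fitted concentration-response, curve class assigned.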
# HT1080-NT tox: kills 2HG-producing HT-1080-NT fibrosarcoma cells; Potency, µM (titrated, usually from 46.1 µM), for inactives: top-dose activity, negative = less viability, most hits filed as cytotoxic; HT-1080-NT fibrosarcoma viability, CellTiter-Glo ATP luminescence, 48 h; AID 686970; actives 1.6% (n = 360,000);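 further: NT is the 2HG producing partner of a matched IDH1 knockdown line; 0% = DMSO-treated cells and -100% = media-only wells without cells; nearly all actives have a fitted effect of over 55% in size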
#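 HT-1080-NT; 750 cells/well; 5% FBS RPMI; 48 h compound, 37 degrees C; CellTiter-Glo luminescence; curve fitting and curve-class assignment.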
# TDP1 cell CPT: DT40-hTDP1 cell growth loss with CPT | Potency, µM (titrated, usually from 46.2 µM), for inactives: top-dose activity change, negative = growth inhibition, usual class: inhibitors | chicken DT40 Tdp1-/-;hTDP1 cells + 20 nM CPT, ATP luminescence, 48 h | AID 686979 | actives 12% (n = 420,000); further: nearly all actives have a fitted effect of over 55% in size
#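 Chicken DT40 Tdp1-/- cells complemented with human TDP1, 400 cells/well, exposed to compounds plus 20 nM camptothecin for at least 48 h at 37 C; viability read as ATP content by CellTiter-Glo luminescence.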
# TDP1 cell noCPT: qHTS for Inhibitors of human tyrosyl-DNA phosphodiesterase 1 (TDP1): qHTS in cells in absence of CPT. DT40 Tdp1-/- hTDP1 cells, no CPT, ATP luminescence, 48 h. actives 15% (n = 420,000). AID 686978, 2013. Potency, µM (series often up to 46.2 µM), for inactives: at the highest dose activity change, negative = growth inhibition, actives largely listed as inhibitors; further: nearly all actives have a fitted effect of over 55% in size
#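 No-CPT arm: Tdp1-/-;hTDP1 DT40 cells (400/well) plus compounds, incubated ≥48 hr at 37 °C. Readout CellTiter-Glo luminescence.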
# KB-3-1 cytotox: kills parental KB-3-1 adenocarcinoma cells. actives 1.4% (n = 400,000). AID 1347075. KB-3-1 viability, CellTiter-Glo ATP luminescence, 72 h. Potency, µM (top dose mostly 46.1 µM), actives largely listed as cytotoxic; further: nearly all actives have a fitted effect of over 60% in size
#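 Parental KB-3-1 viability, qHTS format: 72 h compound exposure, 37 °C; CellTiter-Glo; media-only wells and DMSO plates as controls; concentration-effect fits on corrected data.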
# * = called active by the depositor; i = inactive; u = inconclusive; x = not tested or not shown; [ ] = dose if it differs, or a comment. In the library only some 19% were active in any assay of this set; here they are far more common. The call rests on the fitted dose curve; in most records, active means well fitted curve in the direction sought with a large enough effect; inconclusive means small, poorly fitted or top-dose-only effect, or another doubt; inactive means no such curve, though single readings can be large; an effect the other way counts as inactive or inconclusive. Unless noted, on the % scale 0 is the no-effect control and ±100 the full control effect; potency means the concentration at half of the fitted maximal effect.
SMILES,KB-V1 MDR tox,HT1080 IDH1KD tx,HT1080-NT tox,TDP1 cell CPT,TDP1 cell noCPT,KB-3-1 cytotox
CC(C)c1ccc(C(=O)N(c2ccccn2)C(C)c2ccco2)cc1 (stereo not given),i,5.6%,4.3%,u,23.1µM*,i
CCN(CC)S(=O)(=O)c1ccc(N2CCCC2)c(NS(=O)(=O)c2ccc([N+](=O)[O-])cc2)c1,i,7.2%,2.9%,u,-28.5%,i
CC(=O)N1CCN(c2cc(N3CCc4ccccc4C3)c(F)cc2[N+](=O)[O-])CC1,18.4µM*,u,u,u,u,i
COc1ccc(/C=C(/CC(=O)NCc2ccc(Cl)cc2)c2nc3ccccc3s2)cc1,10.3µM*,-9.3%,7.0%,u,-28.1%,i
CN(CC(=O)Nc1ccc(F)c(F)c1F)C(=O)Cc1ccc(S(=O)(=O)N2CCOCC2)s1,i,2.0%,8.5%[9.24 µM],u,6.3%,i
CCOc1cc(C2c3c(-c4ccccc4O)n[nH]c3C(=O)N2CCc2ccccc2)ccc1O (stereo not given),i,x,x,16.4µM*,u,i
Cc1csc(SCc2nc3sc4c(c3c(=O)[nH]2)CCC4)n1,5.17µM*,1.5%,-1.2%,-26.1%,u,i
COc1ccccc1-c1nnc(NC(=O)c2ccc(S(=O)(=O)N3CCCC3)cc2)o1,u,u,u,23.1µM*,9.2µM*,u
S=C(Nc1ccccc1)c1ccccn1,i,-16.7%,u,0.651µM*,0.92µM*,u
CCCCCCCCNc1ncnc2[nH]ncc12,i,u,u,4.61µM*,3.66µM*,u
CCOC(=O)c1ccccc1NC(=O)Cn1cc(C(=O)c2cccc(OC)c2)c(=O)c2ccc(C)nc21,i,x,x,-4.9%,0.9%,i
CC(C)N1C[C@@H](Sc2ccccn2)C[C@H]1C(=O)Nc1ccc2c(c1)Nc1ccccc1CC2,x,x,x,10.8%[9.04 µM],-10.1%,x
CCCN(CC(=O)Nc1ccccc1C)C(=O)c1ccc(C)c(S(=O)(=O)N2CCCCC2)c1,i,-17.9%,-16.2%,-13.6%,-28.9%,i
CSC1=NCCN1C(=O)c1c(-c2c(F)cccc2Cl)noc1C,i,18.3%,14.9%,5.2%,-13.4%,i
O=[N+]([O-])c1cc(Br)c(O)c(/C=N/Nc2nnnn2-c2cccc3ccccc23)c1,u,-16.9%,u,-16.5%,-4.5%,i
COc1cccc(C2=NN(C(=O)c3ccc(C)o3)C(O)(C(F)(F)F)C2)c1 (stereo not given),u,-26.3%,u,u,10.3µM*,u
CCc1ccc(NC(=O)Cn2cnc3nc4c(cc3c2=O)CCCC4)cc1,i,x,x,-27.6%,u,i
CC(=O)c1cccc(NS(=O)(=O)c2ccc(C(=O)Nc3ccccc3)cc2)c1,u,u,-17.6%,18.4µM*,11.6µM*,u
COc1ccc(NC(=O)Nc2cccc3c2O[C@@H](CN(C)CC2CCCCC2)[C@@H](C)CN([C@H](C)CO)C3=O)cc1,i,-1.6%,-15.5%,23.1µM*,u,u
COc1ccc(OC)c(C2Nc3c(C)cc(C)cc3-c3cc(C)nn32)c1 (stereo not given),i,x,x,16.4µM*,20.6µM*,i
COc1ccc(OC)c(-c2cc(C(=O)O)c3cc4ccccc4cc3n2)c1,i,-0.5%,3.0%,-2.3%,-3.3%,i
CCOC(=O)c1c(C)c(-c2ccccc2)n(CC(=O)NCc2cccc(OC)c2)c1C,i,x,x,u,u,i
CC(C)(C)OC(=O)NNC(=O)c1cccs1,i,16.1%,15.9%,-3.8%,30.1%,i
CSc1ccc(CCNC(=O)c2cc(C)nc3c2c(C)nn3-c2ccccc2)cc1,i,x,x,-13.6%,u,i
CC(C)NC(=O)c1sc2ncccc2c1-n1cccc1,i,x,x,u,2.59µM*,i
SMILES,KB-V1 MDR tox,HT1080 IDH1KD tx,HT1080-NT tox,TDP1 cell CPT,TDP1 cell noCPT,KB-3-1 cytotox
CN(C)CCNC(=O)c1cccc(-c2cnc3c(NC=O)cc(-c4ccc(S(C)(=O)=O)cc4)cn23)c1,i,1.6%,5.2%,7.5%,6.6%,i
COc1cc(-c2nn3c(Cc4ccccc4)nnc3s2)cc(OC)c1OC,i,-18.9%,-21.8%,35.5µM*,u,i
Cc1ccc2c(CN(C)Cc3cccc(F)c3)cc(=O)oc2c1,i,-2.5%,1.2%,-0.6%,7.0%,i
CC1=CC=CN2C1=NC(=O)CC2(C)C(=O)N(CC(=O)NC1CCCC1)c1cc(C)cc(C)c1 (stereo not given),u,1.9%,3.2%,-3.3%,1.5%,i
CCCCC(=O)N1CCN(c2nc3ccc(F)cc3s2)CC1,i,u,u,u,8.2µM*,i
COc1cc(/C=N/NC(=O)CNC(=O)c2ccccc2)ccc1OC(=O)c1cccs1,i,2.7%,-2.4%,4.7%,-10.9%,i
COc1ccc(CCNC(=O)CCNC(=O)c2ccccc2Cl)cc1,i,16.0%,9.3%,20.1%,4.2%,i
COc1ccc(CCNC(=O)C(=O)NCC2OCCN2S(=O)(=O)c2ccc(OC)c(OC)c2)cc1 (stereo not given),i,-3.0%,-6.2%,-9.9%,u,i
CCN(CC(=O)NCc1ccc(Cl)cc1)C(=O)c1cccc(S(=O)(=O)Nc2ccc(OC)cc2)c1,i,5.4%,0.7%,u,10.3µM*,i
Cc1nc(N2CCN(Cc3ccccc3)CC2)nc2c1CCC2,i,9.0%,-3.3%,-17.9%,u,i
COc1ccc(CNC[C@@H](CCCCN(C)Cc2ccc(OC)cc2)N2C[C@H](c3ccccc3)N(CCc3ccc(Cl)c(Cl)c3)C(=O)C2=O)cc1,i,23.1µM*,18.4µM*,u,4.11µM*,i
COc1cc(C(=O)Oc2ccccc2/C=N/NC(=O)c2ccc(C)cc2)cc(OC)c1OC,i,u,u,1.03µM*,0.651µM*,8.2µM*
Cc1ccc(S(=O)(=O)N(C)Cc2nc(-c3ccncc3)no2)cc1,u,-8.2%,7.0%,u,u,u
CCNc1ncc2nc(C)c(=O)n(CCc3ccccc3)c2n1,x,x,x,7.31µM*,u,x
O=C(C[C@H]1C(=O)N(Cc2ccccc2)C[C@@H]1Cc1ccccc1)Nc1ccccc1,u,10.2%,5.8%,12.6µM*,11.2µM*,u

# Screening data deposited in PubChem BioAssay by National Center for Advancing Translational Sciences (NCATS).
